Bioassay records deposited in PubChem BioAssay by several laboratories.
An excerpt weighted towards active compounds, which were near 21% of everything screened.
CYP2C19 act: cytochrome P450 2C19 (human) activation; P33261; recombinant CYP2C19, luciferin-H EGE luminescence; hits give high values; 0 = fully inhibited enzyme, 1 = untreated enzyme; activation factor at 5 µM; 96,000 tested, under 10 active; AID 1025;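 active = activation factor of at least 2 at 5 µM in the primary screen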
Target sequence (P33261 whole entry, looked up): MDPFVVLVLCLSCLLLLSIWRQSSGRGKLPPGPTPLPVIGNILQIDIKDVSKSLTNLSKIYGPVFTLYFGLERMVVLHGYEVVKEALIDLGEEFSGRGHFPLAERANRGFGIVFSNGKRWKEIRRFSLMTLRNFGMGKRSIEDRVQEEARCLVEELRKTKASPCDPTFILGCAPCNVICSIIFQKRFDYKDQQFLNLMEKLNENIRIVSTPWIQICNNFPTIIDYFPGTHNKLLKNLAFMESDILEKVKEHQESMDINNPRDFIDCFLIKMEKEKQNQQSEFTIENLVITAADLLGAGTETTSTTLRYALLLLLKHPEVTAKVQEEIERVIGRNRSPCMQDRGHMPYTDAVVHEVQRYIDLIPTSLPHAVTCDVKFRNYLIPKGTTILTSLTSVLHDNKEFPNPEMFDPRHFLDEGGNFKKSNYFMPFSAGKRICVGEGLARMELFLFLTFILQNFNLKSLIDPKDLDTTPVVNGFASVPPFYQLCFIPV
MRP resist rev: MRP-mediated drug resistance reversal; H69AR cells + 2 uM doxorubicin, CellTiter-Glo, 72 h; differential viability (reversal), % at 10 µM; actives 0.04% (n = 85,000);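 active = viability drop by adding the cancer drug above about 55%, with treated viability meeting a 40% cutoff, limit read from the data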;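 note: larger differential means the compound sensitizes cells more to doxorubicin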
MRP-1 activ: activates MRP-1. H69AR cells + doxorubicin, viability rescue, CellTiter-Glo. actives 0.61% (n = 140,000). viability increase, % at 10 µM. AID 799;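 active = viability gain under doxorubicin at or above a set limit, the compound median plus 3 SD, cut at about 4.7% in these data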;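 note: MRP-1 overexpressing cells given doxorubicin 25 µM after compound pretreatment; 18-22 h compound pretreatment then 72 h with doxorubicin before readout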
CYP2C9 inh: human CYP2C9 inhibition; CYP2C9 Supersomes, luciferin-H conversion, luminescence; actives 20% (n = 96,000); inhibition, % at 5 µM; AID 777;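 active = blocking of liver enzyme CYP2C9 beyond about 50% at 5 µM, limit read from the data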
CYP2C19 inhib: inhibitors of human CYP2C19; CYP2C19 Supersomes, luciferin-H EGE luminescence, 30 min; P33261; AID 778; actives 21% (n = 96,000); inhibition, % at 5 µM;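 active = CYP2C19 inhibition above a set limit at 5 µM in the primary screen, cut at about 50% in these data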
CYP2C9 activ: CYP2C9 (human) activation | P11712 | recombinant CYP2C9, luciferin-H conversion, luminescence; hits give high values; factor 1 = untreated enzyme, 0 = blocked | activation factor at 5 µM | actives 1.4% (n = 96,000);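 active = activation factor of 2 or more for CYP2C9 at a 5 µM dose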
Each line names hits and unclear results; the compound was inactive in the other large screens.

CCOC(=O)C1CCCN(CC(=O)/C=C2/N(C)c3ccccc3C2(C)C)C1 (stereo not drawn)	CYP2C19 inhib 63
O=C(CC1Oc2ccc(Cl)cc2NC1=O)NC1CCCCCC1 (stereo not drawn)	none
COC(=O)C(Cc1ccccc1)NC(=O)C12CC3CC(CC(C3)C1)C2 (stereo not drawn)	none (no result: CYP2C19 act, MRP resist rev, CYP2C9 inh, CYP2C19 inhib, CYP2C9 activ)
CCOC(=O)NC(Nc1ccc(OC)cc1)(C(F)(F)F)C(F)(F)F	none (no result: CYP2C19 act, MRP resist rev, CYP2C9 inh, CYP2C19 inhib, CYP2C9 activ)
CCN(CC)CCCNC(=O)C1c2ccccc2C(=O)N(C)C1c1ccc(OC)cc1 (stereo not drawn)	none
Cc1nn(-c2ccccc2)c(C)c1/C=N/NC(=O)c1cc(-c2ccccc2)n[nH]1	CYP2C9 inh 86, CYP2C19 inhib 70 (no result: MRP resist rev)
O=C(Nc1cccc2ncccc12)C12CC3CC(CC(C3)C1)C2	none
N=c1c2c3c(sc2ncn1CCCO)CCCC3	none
Cn1c(CCNC(=O)c2ccco2)nc2cc(NS(=O)(=O)c3ccc(Cl)cc3)ccc21	CYP2C9 inh 98.2, CYP2C19 inhib 88.9
CCOC(=O)c1c(C)[nH]c(C)c1C(=O)CN1C(=O)NC(CC(C)C)C1=O (stereo not drawn)	CYP2C19 inhib 59
O=C(c1ccc2c(=O)n3c(nc2c1)CCCCC3)N1CCN(Cc2ccccc2)CC1	CYP2C9 inh 73, CYP2C19 inhib 55
CC(Sc1nc(-c2ccc(F)cc2)cs1)C(=O)Nc1ccc(Cl)cn1 (stereo not drawn)	none (no result: CYP2C19 act, MRP resist rev, CYP2C9 inh, CYP2C19 inhib, CYP2C9 activ)
CCOC(=O)c1cnc2c(C)c(C)ccc2c1Nc1ccc(S(=O)(=O)Nc2ncccn2)cc1	none (no result: CYP2C19 act, MRP resist rev, CYP2C9 inh, CYP2C19 inhib, CYP2C9 activ)
CCCCn1nnnc1NCc1cccc(OC)c1OC	CYP2C9 inh 62, CYP2C19 inhib 85 (no result: MRP resist rev)
CC(C)C(NC(=S)NCc1ccccc1)C(=O)O (stereo not drawn)	CYP2C19 inhib 86
COc1ccc(/C=C(/C(=O)Nc2ccccc2C(=O)NC(C)C)c2ccccc2)cc1	CYP2C9 inh 59.9 (no result: MRP resist rev)
Cc1ccc(-c2nc(P(=O)(c3ccccc3)c3ccccc3)c(N3CCOCC3)o2)cc1	none (no result: CYP2C19 act, MRP resist rev, CYP2C9 inh, CYP2C19 inhib, CYP2C9 activ)
CCCC(C)NC(=O)COc1ccc(S(=O)(=O)c2ccc(OCC(=O)NC(C)CCC)cc2)cc1 (stereo not drawn)	none (no result: CYP2C19 act, MRP resist rev, CYP2C9 inh, CYP2C19 inhib, CYP2C9 activ)
CSc1nc(NC(C)=O)nc(C)c1Br	none (no result: CYP2C19 act, CYP2C9 inh, CYP2C19 inhib, CYP2C9 activ)
Cc1cccc(N(CC(=O)Nc2ccc(F)cc2)S(C)(=O)=O)c1	CYP2C9 inh 82.4, CYP2C19 inhib 96.4
CN(CCCNC(=O)C1CCCN(S(=O)(=O)c2cnc[nH]2)C1)c1ccccc1 (stereo not drawn)	CYP2C9 inh 77, CYP2C19 inhib 89
COc1ccc(C2CC(c3ccc(OC)cc3)n3nc(NC(=O)c4ccco4)nc3N2)cc1 (stereo not drawn)	none
Cc1ccc(NC(=O)c2cc(-c3ccc(C)o3)nc3ccccc23)cc1	none
Cc1nc2ccc(NC(=O)Cc3cccs3)cc2s1	CYP2C9 inh 65.2, CYP2C19 inhib 59.2
CC1=NN(c2ccc(Cl)cc2)C(=O)/C1=C\c1cccn1-c1ccc(S(N)(=O)=O)cc1	none (no result: CYP2C19 act, MRP resist rev, CYP2C9 inh, CYP2C19 inhib, CYP2C9 activ)
COc1ccc(NS(=O)(=O)c2ccc(N3C(=O)CCC3=O)cc2)cc1	CYP2C9 inh 70, CYP2C19 inhib 86
O=C(c1cccs1)n1nc(-c2ccco2)nc1SCc1ccccc1	none
Cc1cccc2cc(C(c3nnnn3Cc3ccc4c(c3)OCO4)N3CCCC3)c(=O)[nH]c12 (stereo not drawn)	CYP2C9 inh 50
COc1cccc(C2CC(c3cccc(OC)c3)n3nc(N)nc3N2)c1 (stereo not drawn)	none
CN(CC(=O)Nc1c(Cl)cccc1Cl)C(=O)CCCN1C(=O)c2ccccc2C1=O	CYP2C9 inh 86.0 (no result: MRP resist rev)
COC(=O)c1sc2ncn(-n3c(C)ccc3C)c(=O)c2c1C	none
O=C(CSc1ccc2nnc(-c3ccc(Cl)cc3)n2n1)N1CCN(c2ccccc2)CC1	none (no result: CYP2C19 act, MRP-1 activ, CYP2C9 inh, CYP2C19 inhib, CYP2C9 activ)
Nc1nc(SCC(=O)Nc2ccc(Br)cc2F)n[nH]1	CYP2C19 inhib 93
c1ccc(C2CC(c3ccccc3)n3ncnc3N2)cc1 (stereo not drawn)	CYP2C19 inhib 93
COc1cc(CCN2C(=O)N[C@@H](c3cccc(C(F)(F)F)c3)C(C(C)=O)=C2C)cc(OC)c1OC	none (no result: CYP2C19 act, MRP resist rev, CYP2C9 inh, CYP2C19 inhib, CYP2C9 activ)
CCOc1cc(C2C(C#N)=C(N)OC(C)=C2C(C)=O)c(Br)c(Br)c1OC(C)C (stereo not drawn)	none (no result: CYP2C19 act, CYP2C9 inh, CYP2C19 inhib, CYP2C9 activ)
O=C(Nc1ccc2nccnc2c1)c1cnccn1	CYP2C19 inhib 51
CC(C)[C@H](NC(=O)c1ccccc1)C(=O)OCC(=O)/C=C1/N(C)c2ccccc2C1(C)C	MRP-1 activ 4.8 (no result: CYP2C19 act, MRP resist rev, CYP2C9 inh, CYP2C19 inhib, CYP2C9 activ)
Cc1cccc(S(=O)(=O)c2c(N)n(/N=C/c3ccco3)c3nc4ccccc4nc23)c1	CYP2C9 inh 86, CYP2C19 inhib 61
CN1C(=O)c2cccc3c(S(=O)(=O)NCc4ccco4)ccc1c23	CYP2C9 inh 78.6, CYP2C19 inhib 93.5
CCc1nc2c(cnn2-c2ccc(F)cc2)c(=O)n1-c1ccc(N2CCC(C)CC2)cc1	CYP2C19 inhib 50
Cc1ccc(Nc2ccc(S(=O)(=O)N3CCOCC3)cc2[N+](=O)[O-])c(C)c1	none (no result: CYP2C19 act, MRP resist rev, CYP2C9 inh, CYP2C19 inhib, CYP2C9 activ)
COc1ccc(NC(C)C(=O)Nc2ccc(C(C)(C)C)cc2)cc1Cl (stereo not drawn)	CYP2C9 inh 90, CYP2C19 inhib 94 (no result: MRP resist rev)
CC(C)(C)N1CC2(c3ccccc3)CN(C(C)(C)C)CC(c3ccccc3)(C1)C2=O	none (no result: MRP resist rev)
COc1ccc(Cl)cc1S(=O)(=O)N1CCN(C)CC1	CYP2C19 inhib 55
c1ccc(Cc2nnc(-c3ccccc3)o2)cc1	CYP2C19 inhib 52.1
CCC(C)(C)n1nnnc1C(c1ccc2ncccc2c1)N1CCN2CCCC2C1 (stereo not drawn)	CYP2C19 inhib 59
Cc1cccc2sc(NC(=O)CN(C)S(=O)(=O)c3ccc(Br)s3)nc12	CYP2C19 inhib 62
COc1ccc(NC(=O)Cn2c(=O)n(-c3ccc(OC)cc3OC)c(=O)c3c(C)c(C)sc32)cc1	none (no result: CYP2C19 act, MRP resist rev, CYP2C9 inh, CYP2C19 inhib, CYP2C9 activ)
CS(=O)(=O)Nc1ccc(C(=O)N2CCN(c3ccccc3F)CC2)cc1	none
COc1ccc(N2CCN(C(=O)CC34CC5CC(CC(C5)C3)C4)CC2)c([N+](=O)[O-])c1	none (no result: CYP2C19 act, MRP resist rev, CYP2C9 inh, CYP2C19 inhib, CYP2C9 activ)
CS(=O)(=O)N1Cc2ccccc2CC1C(=O)Nc1ccccc1C(N)=O (stereo not drawn)	none (no result: MRP resist rev)
CCc1nc(SCc2ccc(C(=O)OC)o2)c2c(=O)n(C)c(=O)n(C)c2n1	none (no result: CYP2C19 act, CYP2C9 inh, CYP2C19 inhib, CYP2C9 activ)
CC(C)Cn1ccc(=O)n(CC(C)C)c1=O	none (no result: CYP2C19 act, MRP resist rev, CYP2C9 inh, CYP2C19 inhib, CYP2C9 activ)
COC(=O)c1ccc(CSc2nc3c(c(=O)n2-c2ccc(Br)cc2)SCC3)o1	CYP2C9 inh 92.0, CYP2C19 inhib 90.4
CCOC(=O)CSc1nnc(Cn2nnc(-c3ccccc3)n2)n1C	none
C=CCNCC#CCOc1ccc(OC)cc1	CYP2C19 inhib 76
CS(=O)(=O)N(CC(=O)Nc1ccc(F)c(F)c1)c1cccc([N+](=O)[O-])c1	none (no result: CYP2C19 act, MRP resist rev, CYP2C9 inh, CYP2C19 inhib, CYP2C9 activ)
CCCc1ccc(-c2c(C)sc(N)c2C#N)cc1	CYP2C9 inh 68 (no result: MRP resist rev)
CCn1c(COc2ccccc2C)nnc1SCC(=O)Nc1ccc2c(c1)OCCO2	none
COc1ccc(CCNc2oc(Cc3cccc4ccccc34)nc2C#N)cc1OC	CYP2C9 inh 57
Cc1cccc(NC(=O)c2ccc(NCC3CCCO3)c([N+](=O)[O-])c2)c1 (stereo not drawn)	none (no result: CYP2C19 act, MRP resist rev, CYP2C9 inh, CYP2C19 inhib, CYP2C9 activ)
Cc1cccc2sc(NC(=O)c3ccc(Cl)s3)nc12	none
COc1ccccc1CNC(=O)c1csc(Cc2ccc(Cl)cc2)n1	CYP2C9 inh 56.2, CYP2C19 inhib 59.7 (no result: MRP resist rev)
CCOC(=O)C1=C(N)OC2=C(C(=O)CC(C)(C)C2)C1c1ccccc1OCC#N (stereo not drawn)	CYP2C9 inh 79, CYP2C19 inhib 71
